# C diff HTS: C. difficile growth inhibition. AID 1259249. Clostridium difficile clinical isolate growth, OD600, 24 h; hits give low values. actives 0.25% (n = 86,000). growth activity, negative = inhibition, % at 16 µg/mL (by protocol);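 active = mean growth activity at or below -80% and every replicate also at or below -80%; inconclusive = mean at or below -80% but some replicate above -80%; inactive = mean growth activity above -80%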;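 note: 0% = DMSO wells and -100% = levofloxacin 16 µg/mL wells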
# Pf Dd2 growth: blocks growth of Plasmodium falciparum Dd2 parasites; P. falciparum Dd2 growth, SYBR Green, 72 h; hits give low values; activity change, % at 10 µM; actives 2.3% (n = 94,000); AID 1159554; in the data active = activity change below about -80%; inconclusive = no clear call, values can overlap the other calls
# T cruzi growth-1: inhibitors of T. cruzi proliferation; actives 5.9% (n = 77,000); AID 624255; inhibition, % at 8.34 µM; T. cruzi beta-gal in NIH3T3, GalScreen luminescence, 90 h;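 active = mean inhibition above about 93%, with at least 55% of replicates each passing it, limit read from the data, passing the limit was not always enough; inconclusive = only one of those two conditions holds; inactive = neither condition holds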
# T cruzi growth-2: inhibitors of T. cruzi proliferation; shares compounds with T cruzi growth-1; T. cruzi beta-gal in NIH3T3, GalScreen luminescence, 90 h; inhibition, % at 8.35 µM; actives 72% (n = 5,600);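 active = mean replicate inhibition above about 95% and at least 55% of replicates individually reaching it, limit read from the data; inconclusive = only one of the two criteria is met; inactive = neither criterion is met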
# T cruzi growth-3: blocks T. cruzi growth in NIH3T3 host cells; inhibition, % at 2.09 µM; actives 21% (n = 5,600); AID 651740; shares compounds with T cruzi growth-1; T. cruzi beta-gal in NIH3T3, GalScreen luminescence, 90 h;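 active = mean inhibition above about 95%, with at least 55% of replicates also reaching it, limit read from the data; inconclusive = meets just one of the two conditions; inactive = meets neither condition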;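 note: plate controls were neutral control median for no effect and positive control median for full effect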
# NIH3T3 tox: NIH/3T3 (mouse) viability loss; shares compounds with T cruzi growth-1; NIH/3T3 viability, CellTiter-Glo ATP luminescence, 90 h; actives 14% (n = 5,600); cytotoxicity (signal decrease), % at 8.35 µM;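 active = mean signal decrease across replicates above about 35% based on untreated-well scatter, with enough replicates individually passing, limit read from the data; inconclusive = no rule stated though some were filed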;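 note: 0% = median of neutral control wells and 100% = median of positive control wells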
# NIH3T3 tox 2: kills mouse NIH/3T3 fibroblasts; shares compounds with T cruzi growth-1; NIH/3T3 viability, CellTiter-Glo ATP luminescence, 90 h; inhibition, % at 24.9 µM; actives 56% (n = 5,600); AID 651744;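 active = mean loss of cell viability signal at or above a set limit, and enough replicates individually reaching it; inconclusive = meets only the mean limit or only the replicate share; inactive = meets neither condition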;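 note: 0% = median of neutral control wells and 100% = median of positive control wells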
# * = called active by the depositor; u = inconclusive; x = no result given. Compounds with a hit are over-represented: about 6.7% of the library has one in this group of screens.
SMILES,C diff HTS,Pf Dd2 growth,T cruzi growth-1,others
COc1ccccc1NC(=O)N(C)C[C@@H]1Oc2ncc(C#CCN(C)C)cc2C(=O)N([C@@H](C)CO)C[C@@H]1C,0.1,17.5,11.0,
Cc1noc(C)c1S(=O)(=O)N(C)C[C@@H]1OCCCC[C@@H](C)Oc2ccc(NC(=O)Nc3ccc4c(c3)OCO4)cc2C(=O)N([C@H](C)CO)C[C@@H]1C,6.0,-38.8,58.5,
C[C@@H]1CCCCO[C@@H](CN(C)Cc2ccc(C(F)(F)F)cc2)[C@@H](C)CN([C@@H](C)CO)C(=O)c2cc(NC(=O)C3CCCCC3)ccc2O1,3.3,-26.2,u,T cruzi growth-2=102.4*;T cruzi growth-3=59.5;NIH3T3 tox=3.0;NIH3T3 tox 2=-20.4
CCCNC(=O)[C@@H]1[C@@H](CO)[C@@H]2Cn3c(ccc(C4=CCCC4)c3=O)[C@H]1N2C(C)=O,1.0,12.5,105.6*,T cruzi growth-2=108.5*;T cruzi growth-3=15.7;NIH3T3 tox=3.2;NIH3T3 tox 2=-6.3
CC=Cc1ccc2n(c1=O)C[C@@H]1[C@@H](CO)[C@H](C(=O)N[C@H](C)c3ccccc3)[C@H]2N1CC1CC1 (mixture of isomers),7.4,6.4,11.8,
C[C@@H]1CN([C@H](C)CO)S(=O)(=O)c2ccc(C3=CCCC3)cc2O[C@H]1CN(C)C(=O)C1CCOCC1,-1.1,-28.8,40.1,
O=C(N[C@H]1CC[C@@H](CCn2cc(-c3ccccn3)nn2)O[C@@H]1CO)c1ccccc1,0.6,x,x,
C[C@@H]1CN([C@H](C)CO)S(=O)(=O)c2ccc(C3=CCCCC3)cc2O[C@H]1CN(C)C(=O)C1CCOCC1,x,-37.4,x,
C[C@@H]1CN([C@H](C)CO)C(=O)c2cc(N(C)C)ccc2O[C@@H](C)CCCCO[C@@H]1CN(C)Cc1ccc2c(c1)OCO2,2.0,-18.1,101.7*,T cruzi growth-2=22.8;T cruzi growth-3=18.0;NIH3T3 tox=2.2;NIH3T3 tox 2=11.0
C[C@@H]1CCCCO[C@@H](CN(C)C(=O)NC2CCCCC2)[C@H](C)CN([C@@H](C)CO)C(=O)c2cc(NS(=O)(=O)c3ccccc3)ccc2O1,5.7,-28.9,u,
C/C=C/c1ccc2c(c1)O[C@H](CN(C)C(=O)Nc1ccc(F)cc1)[C@H](C)CN([C@H](C)CO)S2(=O)=O,19.7,-12.1,65.0,
O=C(Nc1ccccc1)N1CCCCN2[C@@H](CO)[C@H](c3ccc(-c4ccccc4F)cc3)[C@@H]2C1,54.2,-4.0,65.8,
C[C@@H]1CN([C@@H](C)CO)C(=O)c2cccc(NS(=O)(=O)c3ccccc3)c2O[C@H]1CN(C)Cc1ccncc1,-4.0,31.1,-18.1,
Cc1ccc(S(=O)(=O)Nc2ccc3c(c2)C(=O)N([C@H](C)CO)C[C@@H](C)[C@@H](CN(C)Cc2ccccc2)OCCCC[C@@H](C)O3)cc1,1.2,-82.8*,100.9,
CN1c2ccc(-c3ccccc3)cc2[C@H]2[C@H](CCN2C(=O)Cc2cccnc2)[C@H]1CO,-3.3,6.0,u,T cruzi growth-2=99.0*;T cruzi growth-3=75.7;NIH3T3 tox=-10.9;NIH3T3 tox 2=-6.5
Cc1noc(C)c1S(=O)(=O)N(C)C[C@@H]1OCCCC[C@@H](C)Oc2ccc(NC(=O)Nc3ccc4c(c3)OCO4)cc2C(=O)N([C@@H](C)CO)C[C@@H]1C,16.0,-35.9,57.5,
COc1cccc(NC(=O)N(C)C[C@@H]2Oc3cc(C#Cc4ccc(F)cc4)ccc3S(=O)(=O)N([C@@H](C)CO)C[C@@H]2C)c1,5.4,-86.2*,98.0*,T cruzi growth-2=101.6*;T cruzi growth-3=106.8*;NIH3T3 tox=45.1*;NIH3T3 tox 2=20.5
CNC(=O)C[C@@H]1CC[C@H]2[C@@H](COC[C@H](O)CN2C(=O)Nc2ccc(Cl)c(Cl)c2)O1,-3.8,-4.1,32.3,
C[C@@H]1CN([C@@H](C)CO)C(=O)c2cc(C#Cc3ccccc3F)cnc2O[C@@H]1CN(C)S(=O)(=O)c1ccccc1,0.5,-31.4,114.0*,T cruzi growth-2=98.8*;T cruzi growth-3=69.8;NIH3T3 tox=30.7;NIH3T3 tox 2=49.8*
CN1C(=O)c2cc(NC(=O)C3CC3)ccc2OC[C@H]2O[C@@H](CC(=O)NCc3cccc(F)c3)CC[C@@H]21,0.1,-16.0,17.3,
N#C[C@H]1[C@@H](c2ccc(C#Cc3ccccc3F)cc2)[C@H](CO)N1C(=O)C1CCCC1,18.2,-66.0,x,
C[C@@H]1CN([C@H](C)CO)S(=O)(=O)c2ccc(C#Cc3cccc(F)c3)cc2O[C@@H]1CN(C)S(=O)(=O)c1ccccc1F,6.8,-72.7,103.9*,T cruzi growth-2=102.3*;T cruzi growth-3=112.6*;NIH3T3 tox=24.8;NIH3T3 tox 2=40.0*
C[C@@H]1CN([C@@H](C)CO)C(=O)c2cc(NC(=O)Nc3ccc4c(c3)OCO4)ccc2O[C@@H](C)CCCCO[C@H]1CN(C)Cc1ccc2c(c1)OCO2,x,-71.7,94.8,
Cc1ccccc1S(=O)(=O)N1CC[C@H]2[C@H](CO)Nc3ccc(-c4ccc(F)cc4)cc3[C@H]21,46.5,14.3,24.7,
C[C@@H]1CN([C@@H](C)CO)S(=O)(=O)c2ccc(/C=C/c3ccccc3)cc2O[C@@H]1CN(C)Cc1ccccc1,5.0,-7.1,99.8*,T cruzi growth-2=97.3*;T cruzi growth-3=110.0*;NIH3T3 tox=16.7;NIH3T3 tox 2=81.4*
SMILES,C diff HTS,Pf Dd2 growth,T cruzi growth-1,others
C[C@H](CO)N1C[C@H](C)[C@@H](CN(C)CC2CC2)Oc2ccc(NS(=O)(=O)c3cccs3)cc2C1=O,2.4,4.8,23.8,
CCCNC(=O)C[C@H]1C[C@@H]2c3cc(NS(=O)(=O)c4cccc(OC)c4)ccc3O[C@@H]2[C@H](CO)O1,-1.4,-7.9,3.1,
O=C(C[C@H]1CC[C@@H]2[C@H](COC[C@@H](O)CN2C(=O)Nc2cc(Cl)cc(Cl)c2)O1)N1CCOCC1,55.2,x,29.5,
Cc1ccc(S(=O)(=O)N(C)C[C@@H]2Oc3ncc(C#Cc4cccc(F)c4)cc3C(=O)N([C@H](C)CO)C[C@@H]2C)cc1,5.0,-46.8,121.2*,T cruzi growth-2=98.6*;T cruzi growth-3=51.4;NIH3T3 tox=u;NIH3T3 tox 2=51.8*
Cn1cnc(S(=O)(=O)N2CCCCN3[C@@H](CO)[C@H](c4ccc(-c5cccc(F)c5)cc4)[C@@H]3C2)c1,-1.2,25.1,69.6,
CN1c2ccc(-c3ccccc3F)cc2[C@@H]2[C@@H](CCN2C(=O)c2ccccn2)[C@H]1CO,-7.4,-53.7,116.2*,T cruzi growth-2=105.7*;T cruzi growth-3=55.4;NIH3T3 tox=-1.0;NIH3T3 tox 2=23.5
CC(C)NC(=O)N(C)C[C@@H]1OCCCC[C@H](C)Oc2ccc(NC(=O)NC3CCCCC3)cc2C(=O)N([C@@H](C)CO)C[C@H]1C,5.3,-13.4,7.0,
OC[C@H]1[C@H](c2ccc(Br)cc2)[C@@H]2CN(Cc3ccccn3)CCCCN12,-0.8,-11.7,108.6*,T cruzi growth-2=u;T cruzi growth-3=55.2;NIH3T3 tox=2.8;NIH3T3 tox 2=3.4
COc1ccc(S(=O)(=O)N(C)C[C@H]2Oc3c(NC(=O)Nc4cccc5ccccc45)cccc3C(=O)N([C@@H](C)CO)C[C@@H]2C)cc1,10.3,-39.5,100.3*,T cruzi growth-2=111.8*;T cruzi growth-3=43.9;NIH3T3 tox=-26.9;NIH3T3 tox 2=9.9
C[C@H]1CN([C@@H](C)CO)C(=O)c2cccc(NC(=O)NC3CCCCC3)c2O[C@H]1CN(C)C(=O)Nc1cccc2ccccc12,-5.1,-3.9,63.8,
C[C@H]1CCCCO[C@H](CN(C)S(=O)(=O)c2cccs2)[C@@H](C)CN([C@@H](C)CO)C(=O)c2cc(NS(=O)(=O)c3ccc(Cl)cc3)ccc2O1,4.3,-58.3,102.8*,T cruzi growth-2=106.2*;T cruzi growth-3=76.5;NIH3T3 tox=-26.9;NIH3T3 tox 2=-14.3
C[C@H](CO)N1C[C@H](C)[C@H](CN(C)Cc2ccc3c(c2)OCO3)Oc2c(NC(=O)C3CCOCC3)cccc2C1=O,-1.4,18.0,-24.5,

# Compound activity: PubChem, Broad Institute
